According to PubChem BioAssay (NCI):
Compounds without any hit were thinned out: in the full panel of roughly 79,000, 15% have a hit. Unmarked numbers belong to inactive results. Calls of active or inactive are those of the source. Cut-off read from the data, not from the text of the source: active = growth inhibition above about 70%; inactive = the rest.

What was measured:
[1] = NCI Yeast Anticancer Drug Screen. Data for the rad50 strain (AID 155);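 note: 0% = growth of vehicle-only cultures of the same strain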; conditions: S. cerevisiae rad50 strain growth inhibition, hits give high values
Outline: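 Vehicle-treated cultures provide the reference for the growth inhibition reported for compound-exposed, repair-deficient yeast.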

[2] = NCI Yeast Anticancer Drug Screen. Data for the mec2-1 strain (AID 157); conditions: S. cerevisiae mec2-1 strain, hits give high values
Outline: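 Growth inhibition is read against vehicle-treated controls after compound exposure of the mec2-1 yeast strain, which is defective in DNA damage repair or cell cycle control.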

[3] = NCI Yeast Anticancer Drug Screen. Data for the sgs1 mgt1 strain (AID 161);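 note: 0% = growth of cultures given vehicle only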; conditions: S. cerevisiae sgs1 mgt1 strain, hits give high values
Outline: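 Yeast cells carrying a defined DNA-repair defect were exposed to test compounds. Growth inhibition was measured relative to vehicle-treated controls.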

[4] = NCI Yeast Anticancer Drug Screen. Data for the cln2 rad14 strain (AID 165);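 note: 0% = growth equal to vehicle treated cultures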; conditions: S. cerevisiae cln2 rad14 strain, hits give high values
Outline: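 Growth inhibition, relative to vehicle-treated controls, is the read-out. The test organism is a yeast strain with defined genetic alterations, cln2 rad14.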

[5] = NCI Yeast Anticancer Drug Screen. Data for the bub3 strain (AID 167); conditions: S. cerevisiae bub3 mutant strain, hits give high values
Outline: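 Mutant yeast screening strain plus compound; vehicle-treated cultures serve as the 0% inhibition reference.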

[6] = NCI Yeast Anticancer Drug Screen. Data for the mlh1 rad18 strain (AID 175); conditions: S. cerevisiae mlh1 rad18 strain growth inhibition, hits give high values
Outline: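 Cells of a genetically altered yeast strain, deficient in DNA damage repair, were treated with compound. Their growth was then compared with that of vehicle-treated cultures to give inhibition.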

[7] = at 5.0 µM (retest, dose inferred, filed as 0.5)
[8] = at 50.0 µM (retest, dose inferred, filed as 5.0)

Row | SMILES | growth inhibition [1, 7] | growth inhibition [1, 8] | growth inhibition ([1]; at 50.0 µM) | growth inhibition [2, 7] | growth inhibition [2, 8] | growth inhibition ([2]; at 50.0 µM) | growth inhibition [3, 7] | growth inhibition [3, 8] | growth inhibition ([3]; at 50.0 µM) | growth inhibition [4, 7] | growth inhibition [4, 8] | growth inhibition ([4]; at 50.0 µM) | growth inhibition [5, 7] | growth inhibition [5, 8] | growth inhibition ([5]; at 50.0 µM) | growth inhibition [6, 7] | growth inhibition [6, 8] | growth inhibition ([6]; at 50.0 µM)
1 | ClCCN(CCCl)c1ccc(CNCCCNCc2ccc(N(CCCl)CCCl)cc2)cc1 | -1% | 57% | 94.7% (active) | -13% | 7% | 49% | -12% | 41% | 99.1% (active) | -2% | 37% | 14.8% | -3% | 38% | 43% | 4% | 98% (active) | 99.2% (active)
2 | CCCCN(CCCC)CCc1ccc(OC(=O)c2ccc(N)cc2)cc1 | 27% | 76% (active) | 82.5% (active) | 23% | 80% (active) | 70.7% (active) | 46% | 90% (active) | 91.2% (active) | 42% | 73% (active) | 90.2% (active) | 50% | 84% (active) | 79% (active) | 32% | 78% (active) | 84.8% (active)
3 | N#CN(Cc1ccccc1)C(c1ccccc1)(c1ccccc1)c1ccccc1.[Cl][Sn]([c]1ccccc1)([c]1ccccc1)[c]1ccccc1 | 99% (active) | 91% (active) | 97.3% (active) | 100% (active) | 94% (active) | 98.3% (active) | 100% (active) | 91% (active) | 98% (active) | 99% (active) | 85% (active) | 97.5% (active) | 99% (active) | 87% (active) | 98.1% (active) | 99% (active) | 88% (active) | 98% (active)
4 | CC[CH2][Sn]([CH2]CC)([CH2]CC)[CH2]CCBr | 98% (active) | 99% (active) | 99.5% (active) | 99% (active) | 100% (active) | 99.7% (active) | 99% (active) | 100% (active) | 99.6% (active) | 99% (active) | 98% (active) | 99.3% (active) | 99% (active) | 99% (active) | 99.7% (active) | 99% (active) | 99% (active) | 99.5% (active)
5 | C/C1=C\[C@@H](O)C(=O)/C=C/C=C\c2csc(n2)[C@@H](C)NC(=O)C[C@@]2(CC1)S(=O)SC(=O)[C@]2(C)O (some centres not stated) | 92% (active) | 98% (active) | 91.6% (active) | 98% (active) | 99% (active) | 92.5% (active) | 90% (active) | 98% (active) | 92.2% (active) | 97% (active) | 98% (active) | 89.2% (active) | 94% (active) | 98% (active) | 90.3% (active) | 96% (active) | 98% (active) | 85% (active)
6 | COc1cc(N(CCCl)CCCl)ccc1C=Nc1cccc(Cl)c1 | 5% | 45% | 84% (active) | -6% | 51% | 62.6% | 1% | 7% | 94% (active) | 0% | 20% | 81.6% (active) | 0% | 14% | 87% (active) | 17% | 87% (active) | 94.2% (active)
7 | CCC[CH2][Sn]1([CH2]CCC)[O]C(=O)C(C(C)C)N=Cc2ccccc2[O]1 (configuration not stated) | 15% | 15% | 89.8% (active) | 17% | 17% | 93% (active) | 12% | 12% | 90.8% (active) | 7% | 7% | 91.6% (active) | -4% | -4% | 90.8% (active) | -2% | -2% | 88.5% (active)
8 | Nc1ccc(Cc2ccc(N)c(Cl)c2)cc1Cl | -6% | 90% (active) | 78% (active) | -8% | 78% (active) | 95.1% (active) | -1% | 92% (active) | 95.2% (active) | -10% | 91% (active) | 75.8% (active) | 0% | 93% (active) | 96.8% (active) | -3% | 97% (active) | 97.2% (active)
9 | [Cl][Hg].c1ccc([As]c2ccc(-c3ccccc3)cc2)cc1 (configuration not stated) | 99% (active) | 90% (active) | 99% (active) | 99% (active) | 92% (active) | 99.4% (active) | 100% (active) | 93% (active) | 99.2% (active) | 99% (active) | 91% (active) | 99% (active) | 99% (active) | 92% (active) | 98.5% (active) | 100% (active) | 92% (active) | 99% (active)
